Screen size: about 5,500 compounds; about 2,000 (36%) were called active. About 18% were inconclusive and are not listed. This is one part of the list. Unmarked numbers belong to inactive results. No stated cut-off is given here; in the data, active means normalized growth mostly below about 0.91 (no sharp cut-off); inconclusive means no clear call, values can overlap the other calls; inactive means mostly above about 0.92.
Test: chemical genetic growth profiling, strain panel (AID 1159580);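 further: tested at 20 µM; growth read once vehicle control cultures reached saturation at 30 °C; 1 = growth at the plate median or of vehicle wells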
Settings: growth OD

## CCC(=O)OCC(=O)[C@@]1(OC(=O)CC)[C@@H](C)CC2C3CCC4=CC(=O)C=C[C@]4(C)C3(F)[C@@H](O)C[C@@]21C (some centres undefined)
S. cerevisiae deletion strains, locus YJR043C, strain POL32, stronger effect = lower value
  normalized growth: 0.841 (active)
S. cerevisiae deletion strains, locus YJR066W, strain TOR1, stronger effect = lower value
  normalized growth: 0.989
S. cerevisiae deletion strains, locus YJR075W, strain HOC1, stronger effect = lower value
  normalized growth: 0.945
S. cerevisiae deletion strains, locus YKL009W, strain mrt4, stronger effect = lower value
  normalized growth: 0.891
S. cerevisiae deletion strains, locus YKL068W, stronger effect = lower value
  normalized growth: 0.958
S. cerevisiae deletion strains, locus YKL085W, strain MDH1 (second series), stronger effect = lower value
  normalized growth: 0.959
S. cerevisiae deletion strains, locus YKL085W, strain MDH1, stronger effect = lower value
  normalized growth: 0.959
S. cerevisiae deletion strains, locus YKL160W, strain elf1, stronger effect = lower value
  normalized growth: 1.01
S. cerevisiae deletion strains, locus YKR001C, strain vps1, stronger effect = lower value
  normalized growth: 0.916
S. cerevisiae deletion strains, locus YKR026C, strain gcn3, stronger effect = lower value
  normalized growth: 0.997
S. cerevisiae deletion strains, locus YKR091W, strain srl3, stronger effect = lower value
  normalized growth: 0.997
S. cerevisiae deletion strains, locus YLL001W, strain dnm1, stronger effect = lower value
  normalized growth: 1.01
S. cerevisiae deletion strains, locus YLL026W, stronger effect = lower value
  normalized growth: 1.01
S. cerevisiae deletion strains, locus YLL041C, strain sdh2, stronger effect = lower value
  normalized growth: 0.994
S. cerevisiae deletion strains, locus YLR027C, strain aat2, stronger effect = lower value
  normalized growth: 0.999
S. cerevisiae deletion strains, locus YLR039C, strain RIC1, stronger effect = lower value
  normalized growth: 0.85
S. cerevisiae deletion strains, locus YLR058C, strain SHM2, stronger effect = lower value
  normalized growth: 0.943
S. cerevisiae deletion strains, locus YLR102C, strain apc9, stronger effect = lower value
  normalized growth: 0.973
S. cerevisiae deletion strains, locus YLR113W, strain HOG1, stronger effect = lower value
  normalized growth: 1.05
S. cerevisiae deletion strains, locus YLR221C, strain rsa3, stronger effect = lower value
  normalized growth: 1.01
S. cerevisiae deletion strains, locus YLR258W, strain gsy2, stronger effect = lower value
  normalized growth: 0.997
S. cerevisiae deletion strains, locus YLR262C, strain YPT6 (second series), stronger effect = lower value
  normalized growth: 1
S. cerevisiae deletion strains, locus YLR262C, strain YPT6, stronger effect = lower value
  normalized growth: 0.772
S. cerevisiae deletion strains, locus YLR268W, strain sec22, stronger effect = lower value
  normalized growth: 0.915
S. cerevisiae deletion strains, locus YLR320W, strain mms22, stronger effect = lower value
  normalized growth: 1.02
S. cerevisiae deletion strains, locus YLR330W, strain CHS5, stronger effect = lower value
  normalized growth: 0.898 (active)
S. cerevisiae deletion strains, locus YLR342W, strain FKS1 (second series), stronger effect = lower value
  normalized growth: 0.741 (active)
S. cerevisiae deletion strains, locus YLR342W, strain FKS1, stronger effect = lower value
  normalized growth: 1.01
S. cerevisiae deletion strains, locus YLR357W, strain rsc2, stronger effect = lower value
  normalized growth: 1.02
S. cerevisiae deletion strains, locus YLR370C, strain arc18, stronger effect = lower value
  normalized growth: 1
S. cerevisiae deletion strains, locus YLR371W, strain rom2, stronger effect = lower value
  normalized growth: 0.95
S. cerevisiae deletion strains, locus YLR384C, strain iki3, stronger effect = lower value
  normalized growth: 0.998
S. cerevisiae deletion strains, locus YLR418C, strain cdc73, stronger effect = lower value
  normalized growth: 0.777 (active)
S. cerevisiae deletion strains, locus YML016C, strain PPZ1, stronger effect = lower value
  normalized growth: 0.967
S. cerevisiae deletion strains, locus YML032C, strain rad52, stronger effect = lower value
  normalized growth: 0.843 (active)
S. cerevisiae deletion strains, locus YML120C, strain ndi1, stronger effect = lower value
  normalized growth: 0.995
S. cerevisiae deletion strains, locus YML124C, strain tub3, stronger effect = lower value
  normalized growth: 0.953
S. cerevisiae deletion strains, locus YMR058W, strain fet3, stronger effect = lower value
  normalized growth: 0.997
S. cerevisiae deletion strains, locus YMR078C, strain ctf18, stronger effect = lower value
  normalized growth: 0.925
S. cerevisiae deletion strains, locus YMR125W, strain sto1, stronger effect = lower value
  normalized growth: 0.984
S. cerevisiae deletion strains, locus YMR129W, stronger effect = lower value
  normalized growth: 0.99
S. cerevisiae deletion strains, locus YMR205C, strain PFK2, stronger effect = lower value
  normalized growth: 1.02
S. cerevisiae deletion strains, locus YMR223W, strain ubp8, stronger effect = lower value
  normalized growth: 0.876 (active)
S. cerevisiae deletion strains, locus YMR231W, strain pep5, stronger effect = lower value
  normalized growth: 1.02
S. cerevisiae deletion strains, locus YMR307W, strain GAS1, stronger effect = lower value
  normalized growth: 0.642
S. cerevisiae deletion strains, locus YNL067W, strain RPL9B, stronger effect = lower value
  normalized growth: 0.994
S. cerevisiae deletion strains, locus YNL071W, strain lat1, stronger effect = lower value
  normalized growth: 0.998
S. cerevisiae deletion strains, locus YNL128W, strain TEP1, stronger effect = lower value
  normalized growth: 0.941
S. cerevisiae deletion strains, locus YNL153C, strain GIM3, stronger effect = lower value
  normalized growth: 0.945
S. cerevisiae deletion strains, locus YNL183C, strain NPR1, stronger effect = lower value
  normalized growth: 0.974
S. cerevisiae deletion strains, locus YNL209W, strain ssb2, stronger effect = lower value
  normalized growth: 0.994
S. cerevisiae deletion strains, locus YNL233W, strain BNI4, stronger effect = lower value
  normalized growth: 0.902
S. cerevisiae deletion strains, locus YNL248C, strain rpa49, stronger effect = lower value
  normalized growth: 0.994
S. cerevisiae deletion strains, locus YNL250W, strain rad50, stronger effect = lower value
  normalized growth: 0.907
S. cerevisiae deletion strains, locus YNL271C, strain bni1, stronger effect = lower value
  normalized growth: 0.951
S. cerevisiae deletion strains, locus YNL298W, strain CLA4, stronger effect = lower value
  normalized growth: 0.942
S. cerevisiae deletion strains, locus YNL307C, strain MCK1, stronger effect = lower value
  normalized growth: 0.835 (active)
S. cerevisiae deletion strains, locus YNL322C, strain KRE1 (second series), stronger effect = lower value
  normalized growth: 0.982
S. cerevisiae deletion strains, locus YNR049C, strain mso1, stronger effect = lower value
  normalized growth: 0.999
S. cerevisiae deletion strains, locus YNR052C, strain pop2, stronger effect = lower value
  normalized growth: 0.955
S. cerevisiae deletion strains, locus YOL012C, strain htz1
  normalized growth: 1.01
S. cerevisiae deletion strains, locus YOL147C, strain pex11, stronger effect = lower value
  normalized growth: 0.958
S. cerevisiae deletion strains, locus YOR001W, strain rrp6, stronger effect = lower value
  normalized growth: 0.992
S. cerevisiae deletion strains, locus YOR061W, strain CKA2, stronger effect = lower value
  normalized growth: 0.93
S. cerevisiae deletion strains, locus YOR069W, strain VPS5, stronger effect = lower value
  normalized growth: 0.973
S. cerevisiae deletion strains, locus YOR070C, strain gyp1, stronger effect = lower value
  normalized growth: 1
S. cerevisiae deletion strains, locus YOR080W, strain dia2, stronger effect = lower value
  normalized growth: 1.01
S. cerevisiae deletion strains, locus YOR083W, strain WHI5, stronger effect = lower value
  normalized growth: 1
S. cerevisiae deletion strains, locus YOR106W, strain vam3, stronger effect = lower value
  normalized growth: 0.995
S. cerevisiae deletion strains, locus YOR136W, strain idh2, stronger effect = lower value
  normalized growth: 0.981
S. cerevisiae deletion strains, locus YOR144C, strain elg1, stronger effect = lower value
  normalized growth: 0.953
S. cerevisiae deletion strains, locus YOR184W, strain ser1, stronger effect = lower value
  normalized growth: 0.838 (active)
S. cerevisiae deletion strains, locus YOR231W, strain MKK1, stronger effect = lower value
  normalized growth: 0.994
S. cerevisiae deletion strains, locus YOR265W, strain rbl2, stronger effect = lower value
  normalized growth: 1.01
S. cerevisiae deletion strains, locus YOR270C, strain vph1, stronger effect = lower value
  normalized growth: 0.887
S. cerevisiae deletion strains, locus YOR290C, strain snf2, stronger effect = lower value
  normalized growth: 0.981
S. cerevisiae deletion strains, locus YOR316C, strain cot1, stronger effect = lower value
  normalized growth: 0.961
S. cerevisiae deletion strains, locus YPL051W, strain arl3, stronger effect = lower value
  normalized growth: 1
S. cerevisiae deletion strains, locus YPL055C, strain LGE1, stronger effect = lower value
  normalized growth: 0.853
S. cerevisiae deletion strains, locus YPL078C, strain atp4, stronger effect = lower value
  normalized growth: 0.996
S. cerevisiae deletion strains, locus YPL106C, strain sse1, stronger effect = lower value
  normalized growth: 1.03
S. cerevisiae deletion strains, locus YPL240C, strain hsp82, stronger effect = lower value
  normalized growth: 0.997
S. cerevisiae deletion strains, locus YPL256C, strain CLN2, stronger effect = lower value
  normalized growth: 0.998
S. cerevisiae deletion strains, locus YPR119W, strain clb2, stronger effect = lower value
  normalized growth: 0.953
S. cerevisiae deletion strains, locus YPR141C, strain kar3, stronger effect = lower value
  normalized growth: 0.964
S. cerevisiae deletion strains, locus YPR163C, strain tif3, stronger effect = lower value
  normalized growth: 0.942
S. cerevisiae deletion strains, locus YPR167C, strain met16, stronger effect = lower value
  normalized growth: 0.936
S. cerevisiae deletion strains, strain wtn01, stronger effect = lower value
  normalized growth: 0.959
S. cerevisiae strains, strain wild type, stronger effect = lower value
  normalized growth: 0.929

— PubChem BioAssay AID1159580 (chemical genetic matrix, 2015)
